Assay results reported in PubChem BioAssay (NCATS).
Results filed as inconclusive are left out. Values without a mark were called inactive. Calls come from the whole dose curve; as a rule, active = well fitted cell-killing curve with a large enough effect; inconclusive = small, poorly fitted or top-dose-only effect, or effect the other way; inactive = flat fitted curve, though single readings scatter.

These compounds were tested on CAOV3 (assay: Primary qHTS to identify gynecologic anti-cancer compounds using libraries of approved drugs and bioactive compounds (AID 1345084; note: nearly all actives have a fitted effect of over 55% in size)). Conditions: Gynecologic cancer cell panel viability, ATPlite luminescence, 48 h; series mostly up to 57.5 µM; activity change, negative = cytotoxicity: at the top concentration.
How it was run: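 ATP-based viability (ATPlite), 1,000 cells/well, 16 h pre-incubation, 48 h compound at 37 C, 5% CO2, 15 min RT before read.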
% is set by controls: 0 for no effect and ±100 for the full control effect.

Structure (SMILES)	activity change, negative = cytotoxicity
CC(=O)OCC(=O)O[C@@H]1[C@H]2[C@@H](OC(=O)c3ccccc3)[C@@H](C)C[C@]2(O)[C@H](OC(C)=O)C2(C)[C@H]3CC(C)(C)C(=O)[C@@H]3CC1(OC(C)=O)[C@@H]2OC(C)=O (some centres undefined)	7.66% [at 25.3 µM]
CC1(O)CCC2C(C(=O)O)=COC(OC3OC(CO)C(O)C(O)C3OC(=O)/C=C/c3ccc(O)cc3)C21 (centres undefined)	-25.6% [at 25.3 µM]
CC(=O)NC(CCC(=O)O)C(=O)NCCc1ccc(O)cc1 (centres undefined)	6.76%
COC(=O)C1C(c2ccc(O)cc2)C(C(=O)OC)C1c1ccc(O)cc1 (centres undefined)	13.6% [at 38.5 µM]
C=C(C)C(=O)O[C@H]1C[C@@](C)(OC(C)=O)[C@@]2(O)CC[C@@](C)(O)[C@H](OC(C)=O)[C@@]23OC(=O)C(COC)=C13	-9.91% [at 25.3 µM]
CC1(C)CC(=O)N(CCCCN2CCN(c3ncccn3)CC2)C(=O)C1	15.9%
COc1ccc2c(c1)OC[C@]1(O)c3cc4c(cc3O[C@H]21)OCO4	-1.28% [at 38.5 µM]
CC(CCC1(O)OC2CC3C4CCC5CC(O[C@@H]6O[C@H](CO)[C@@H](O)[C@H](O)[C@H]6O[C@@H]6OC[C@@H](O)[C@H](O)[C@H]6O)C(O)CC5(C)C4CCC3(C)C2C1C)CO[C@@H]1O[C@H](CO)[C@@H](O)[C@H](O)[C@H]1O (some centres undefined)	10.9% [at 11.6 µM]
COc1cc(CCc2ccccc2)c(C(=O)O)c2c1CC(C(C)(C)O)O2 (centres undefined)	3.07% [at 38.5 µM]
CCCC1=CC2=C(CO1)C(=O)C(C)(OC(=O)c1c(C)cc(OC)cc1O)C(O)C2 (centres undefined)	6.71% [at 25.3 µM]
C[C@@H]1O[C@@H](O[C@@H]2[C@@H](O)[C@H](O[C@@H]3[C@@H](O)[C@@H](O)[C@H](O[C@H]4[C@H](OC(=O)[C@]56CCC(C)(C)C[C@H]5C5=CCC7[C@@]8(C)C[C@H](O)[C@H](O[C@@H]9O[C@@H](C)[C@H](O)[C@@H](O)[C@H]9O)[C@@](C)(CO)C8CC[C@@]7(C)[C@]5(C)C[C@H]6O)O[C@H](C)[C@H](O)[C@@H]4O)O[C@H]3C)OC[C@H]2O)[C@H](O)[C@H](O)[C@H]1O (some centres undefined)	7.84% [at 6.55 µM]
CCS(=O)(=O)N1CCC([C@@H](C)n2c(C)c(C(=O)NCc3c(OC)cc(C)[nH]c3=O)c3ccccc32)CC1	29.9%
C/C=C1\[C@H](O[C@@H]2O[C@H](CO)[C@@H](O)[C@H](O)[C@H]2O)OC=C(C(=O)OC)[C@H]1CC(=O)OC	-3.22% [at 25.3 µM]
O=C(O[C@H]1[C@@H]2C[C@@H]3OC[C@@](O)([C@H]2[C@H](O[C@@H]2O[C@H](CO)[C@@H](O)[C@H](O)[C@H]2O)O3)[C@@H]1O)c1ccccc1	-3.13% [at 25.3 µM]
CC1CCC2C(C)(C)C(O)CCC2(C)C12Cc1c(O)cc3c(c1O2)C(N)=NC3 (centres undefined)	-4.25% [at 38.5 µM]
C=CC(C)(C)O[C@@H]1O[C@H](CO[C@@H]2OC[C@](O)(CO)[C@H]2O)[C@@H](O)[C@H](O)[C@H]1O	4.4% [at 38.5 µM]
CCCC(N[C@@H](C)C(=O)N1[C@H](C(=O)O)C[C@@H]2CCCC[C@@H]21)C(=O)OCC (some centres undefined)	5.77%
O=C(O)c1ccc(CCCc2ccc(OCCc3ccc(F)cc3)cc2)o1	8.74%
Cc1[nH]cnc1C1CCN(c2nc3cccc4c3n2CCC4=O)CC1	17%
C[C@@H]1O[C@@H](O[C@@H]2[C@@H](O)[C@H](O[C@@H]3[C@@H](O)[C@@H](O)[C@H](O[C@H]4[C@H](OC(=O)[C@]56CCC(C)(C)C[C@H]5C5=CCC7[C@@]8(C)C[C@H](O)[C@H](O[C@@H]9O[C@H](C(=O)O)[C@@H](O)[C@H](O)[C@H]9O)[C@@](C)(CO)C8[C@H](O)C[C@@]7(C)[C@]5(C)CC6)OC[C@H](O)[C@@H]4O)O[C@H]3C)OC[C@H]2O)[C@H](O)[C@H](O)[C@H]1O (some centres undefined)	1.69% [at 6.55 µM]

Structure (SMILES)	activity change, negative = cytotoxicity
CC1(C)CC2C(O)C3=C(CC(C)(O)C2C1)C(=O)OC3O (centres undefined)	15.6%
CC(C)=CC/C=C(/C)[C@H]1CC[C@]2(C)[C@@H]1[C@H](O)CC1[C@@]3(C)CC[C@H](O)C(C)(C)[C@@H]3[C@@H](O[C@@H]3O[C@H](CO)[C@@H](O)[C@H](O)[C@H]3O[C@@H]3O[C@@H](C)[C@H](O)[C@@H](O)[C@H]3O)C[C@]12C (some centres undefined)	-8.14% [at 25.3 µM]
O=C(/C=C/c1ccc(O)cc1)OCC1=C[C@@H](O)[C@@H]2C=CO[C@@H](O[C@@H]3O[C@H](CO)[C@@H](O)[C@H](O)[C@H]3O)[C@H]12	13.5% [at 25.3 µM]
O=C(O[C@H]1[C@@H]2C=CO[C@@H](O[C@@H]3O[C@H](CO)[C@@H](O)[C@H](O)[C@H]3O)[C@@H]2[C@@]2(CO)O[C@@H]12)c1ccc(O)c(O)c1	19.3% [at 25.3 µM]
O=C(O)C[C@H]1CCC(=O)[C@@H]1C/C=C\CCOC1OC(CO)C(O)C(O)C1O (some centres undefined)	22.4% [at 38.5 µM]
CC(=O)OC1C(O)C(C)=C(CCC(C)CC(=O)O)C2(C)CCCC(C)(C)C12 (centres undefined)	1.95% [at 38.5 µM]
Cc1ncc([N+](=O)[O-])n1CC(O)CN1CCOCC1 (centres undefined)	9.75%
COc1cc2c(cc1O)C1(Cc3ccc4c(c3C1=O)OCO4)N(C)CC2 (centres undefined)	8.67% [at 38.5 µM]
COC(=O)[C@H](CC1C=NC=N1)NCC12CC3CC(CC(C3)C1)C2 (some centres undefined)	30.7%
CCOC(=O)c1ccc(N(C)c2csc(-c3ccccc3)n2)cc1	32.3%
C/C1=C\C[C@H](O[C@@H]2O[C@H](CO)[C@@H](O)[C@H](O)[C@H]2O)/C(C)=C/[C@H]2OC(=O)[C@H](C)[C@@H]2CC1	15.9% [at 25.3 µM]
COc1ccc(C(=O)O[C@H]2CC(C)=CC[C@@]3(C)[C@@H](OC(C)=O)C[C@@](O)(C(C)C)[C@H]23)cc1	17.2% [at 25.3 µM]
CC/C=C\C[C@H]1C(=O)C=C[C@@H]1CCCCCCCC(=O)O	13.5%
CC1CC(=O)C2=C(O1)OC1(C)CCC3C(C)(C)C=CC(=O)C3(C)C1C2 (centres undefined)	7.34% [at 38.5 µM]
CC1(CO)CC2C(O)C(=O)C3(CO)CC3(C)C2C1 (centres undefined)	28.1%
CCn1nnnc1NCc1ccc(C(C)C)cc1	4.14%
CCNC(=O)CCC/C=C\C[C@@H]1[C@@H](/C=C/C(O)CCc2ccccc2)[C@@H](O)C[C@@H]1O (some centres undefined)	-1.97%
CN[C@@H]1[C@@H](O)[C@@H](O[C@@H]2[C@@H](O)[C@H](O[C@H]3O[C@H](CN)[C@@H](O)[C@H](O)[C@H]3O)[C@@H](N)C[C@H]2NC(=O)[C@@H](O)CN)OC[C@]1(C)O	24.7%
CC1(C)OC(=O)C(OCC2CC2)=C1c1ccc(S(C)(=O)=O)cc1	3.6%
